Laboratory results: PubChem BioAssay AID720513 (Broad Institute, 2013)
About 480 (23%) of roughly 2,100 compounds were called active. Not shown: some 5% with an inconclusive outcome.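 The calls were made as follows: active = fitted curve reaches 40% activation at or below the top valid concentration, in every replicate test; inconclusive = replicate tests disagree on the call; inactive = the rest, including activity in the opposite direction.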 The list is a sample of the results. Entries with a potency or affinity are not part of this list.

Assay: activators raising PGC1a acetylation in cells, dose response, cell-based, cherry-picked samples, set 6 (AID 720513);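 also: cells made to overexpress flag tagged PGC1a plus GCN5 acetyltransferase by viral infection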
Settings: U2OS PGC1a acetylation AlphaLISA, overnight, 0 = neutral, -100 = inhibitor control; series mostly up to 19.5 µM

Row | SMILES | outcome
1 | NC(=O)c1sc2nc3c(c(-c4cccs4)c2c1N)CCCCC3 | inactive
2 | O=C(Cc1ccccc1)N1CC[C@@H]2[C@H]1c1cc(C#Cc3ccccc3)ccc1N[C@@H]2CO | inactive
3 | COc1ccc(S(=O)(=O)N[C@H]2CC[C@@H](CCNC(=O)c3ccccc3F)O[C@@H]2CO)cc1 | inactive
4 | CCCOC(=O)c1ccc(-n2nnnc2SCC(=O)N2CCCCC2)cc1 | inactive
5 | C[C@@H]1CN([C@@H](C)CO)C(=O)c2cccc(NC(=O)Nc3ccccc3)c2O[C@H]1CN(C)S(=O)(=O)c1cccs1 | inactive
6 | CN(CC(=O)Nc1ccccc1Br)C(=O)c1cccc(S(=O)(=O)NCc2ccccc2)c1 | inactive
7 | COc1ccccc1NC(=O)Cn1c(C)cc(=O)c2cccc(OC)c21 | inactive
8 | COc1ccc(Cl)cc1NC(=O)NCC1CCN(C(=O)OC(C)(C)C)CC1 | inactive
9 | O=C(Nc1ccc(C(F)(F)F)cc1)N1C[C@@H]2N[C@H](C1)C2c1ccc(-c2ccccc2)cc1 (stereo partly specified) | inactive
10 | O=C(Nc1ccc(C(F)(F)F)cc1)N1C[C@@H]2N[C@H](C1)C2c1ccc(/C=C/c2ccccc2)cc1 (stereo partly specified) | inactive
11 | CO[C@@H]1CN(C)C(=O)c2ccc(NS(=O)(=O)CC(F)(F)F)cc2OC[C@@H](C)N(C(=O)NC(C)C)C[C@H]1C | inactive
12 | O=C(CNC(=O)C1CCCCC1)OCC(=O)c1ccc(Cl)s1 | inactive
13 | CCOCCc1nn2c(=O)cc(CSCC(=O)Nc3cccc(C)c3C)nc2s1 | inactive
14 | CC(C)(C)NC(=O)c1ccc(Sc2ccccc2)c([N+](=O)[O-])c1 | inactive
15 | Cc1cc(=O)[nH]c(SCC(=O)c2ccc(F)c(C)c2)n1 | inactive
16 | Cc1cccc(Oc2ccccc2NC(=O)C2=COCCO2)c1 | inactive
17 | COc1cc(CN2CCC(C(=O)NCCC(C)C)CC2)ccc1OCc1ccccc1 | inactive
18 | CCOc1ccc(-c2[nH]ncc2-c2ccc(OC)c(OC)c2)c(O)c1 | inactive
19 | CNc1ccc2ncc(-c3ccc(OC)c(OC)c3)n2n1 | inactive
20 | CC(C)(C)OC(=O)NC(Cc1ccccc1)C(=O)NCCCC(=O)O (stereo unspecified) | inactive
21 | C[C@@H]1CN([C@@H](C)CO)C(=O)c2cc(C3=CCCC3)cnc2O[C@@H]1CN(C)C(=O)Nc1cccc(F)c1 | inactive
22 | C[C@@H]1CN([C@H](C)CO)C(=O)CCCn2cc(nn2)CO[C@H]1CN(C)C(=O)Nc1ccc(C(F)(F)F)cc1 | inactive
23 | CC(C)NC(=O)N(C)C[C@H]1OCCCC[C@@H](C)Oc2ccc(NC(=O)Nc3ccc(C(F)(F)F)cc3)cc2C(=O)N([C@H](C)CO)C[C@@H]1C | inactive

Row | SMILES | outcome
24 | C[C@@H]1CN([C@H](C)CO)C(=O)CCCn2nncc2CO[C@H]1CN(C)C(=O)Nc1cccc(F)c1 | inactive
25 | COC(=O)Cn1ccc(-c2ccc(Cl)cc2)c(C#N)c1=O | inactive
26 | NC(=O)COC(=O)CC(NC(N)=O)c1ccc(Cl)cc1 (stereo unspecified) | inactive
27 | C[C@@H]1CN([C@H](C)CO)C(=O)CCCn2nncc2CO[C@@H]1CN(C)S(=O)(=O)c1cn(C)cn1 | inactive
28 | Cc1ccccc1C(=O)Nc1ccc(C(=O)O)cc1NC(=O)c1ccccc1C | inactive
29 | Cc1ccc(NC2=C([N+](=O)[O-])CS(=O)(=O)C2)cc1 | inactive
30 | O=C(COC(=O)C1CC2CCCC(C1)C2=O)Nc1ccc(F)c(Cl)c1 (stereo unspecified) | inactive
31 | COc1ccccc1/C=C(/C(=O)OCC(=O)NCc1ccccc1)c1ccccc1 | inactive
32 | S=c1sc2c(Cl)ncnc2n1-c1ccccc1 | inactive
33 | CCCN(C)C[C@@H]1Oc2cc(C#C[C@H](C)O)ccc2S(=O)(=O)N([C@H](C)CO)C[C@@H]1C | inactive
34 | Cc1ccc(C)c(C(=O)Cn2ncc(Cl)c(Cl)c2=O)c1 | inactive
35 | COc1ccc(C#Cc2ccc([C@@H]3[C@H](CO)N4CCCCN(C(=O)Nc5ccccc5)C[C@@H]34)cc2)cc1 | inactive
36 | C[C@@H]1CN([C@H](C)CO)S(=O)(=O)c2ccc(-c3cncnc3)cc2O[C@H]1CN(C)Cc1cccnc1 | inactive
37 | C[C@H](CO)N1C[C@H](C)[C@@H](CN(C)Cc2ccc3c(c2)OCO3)Oc2cc(-c3cccc(C(=O)N(C)C)c3)ccc2S1(=O)=O | inactive
38 | CCCC#Cc1ccc2c(c1)O[C@@H](CN(C)Cc1ccc3c(c1)OCO3)[C@@H](C)CN([C@H](C)CO)S2(=O)=O | inactive
39 | C[C@H]1CN([C@@H](C)CO)S(=O)(=O)c2ccc(-c3ccccc3)cc2O[C@@H]1CN(C)Cc1cccc(F)c1 | inactive
40 | C[C@H]1CN([C@@H](C)CO)S(=O)(=O)c2ccc(C#CCN(C)C)cc2O[C@H]1CN(C)Cc1ccc2c(c1)OCO2 | inactive
41 | COc1ccccc1-c1ccc2c(c1)O[C@@H](CN(C)Cc1ccc3c(c1)OCO3)[C@@H](C)CN([C@H](C)CO)S2(=O)=O | inactive
42 | CC(C)CC#Cc1ccc2c(c1)O[C@@H](CN(C)Cc1ccc3c(c1)OCO3)[C@H](C)CN([C@H](C)CO)S2(=O)=O | inactive
43 | COc1cccc(-c2ccc3c(c2)O[C@H](CN(C)Cc2ccncc2)[C@@H](C)CN([C@@H](C)CO)S3(=O)=O)c1 | inactive
44 | Cc1cccc(CC2CC(=O)N(C3CCCCC3)C2=O)c1 (stereo unspecified) | inactive
45 | CCCCn1c(=O)[nH]c(=O)c2c1nc(-c1ccc(OCCC)c(OCC)c1)n2C | inactive
46 | Oc1ccc(-c2nc(-c3ccc(O)c(O)c3)cs2)cc1 | inactive

Row | SMILES | outcome
47 | Cc1cccc(COc2ccc(/C=C3/C(=O)N(C)C(=S)N3C)cc2)c1 | inactive
48 | COc1ccc(CCN(C)C(=O)CN2C(=O)NC3(CCCc4ccccc43)C2=O)cc1OC (stereo unspecified) | inactive
49 | C/C(=C\C(=O)N1CCc2ccccc21)C(=O)O | inactive
50 | O=C(Nc1cccc2c1CCCC2)c1ccccc1Br | inactive
51 | CC(C)(C)NCCC(O)c1cc(C(F)(F)F)nc2c(C(F)(F)F)cccc12 (stereo unspecified) | inactive
52 | CCN(CC)CC#CCOC(c1ccccc1)c1ccccc1 | inactive
53 | O=[N+]([O-])c1ccc(Oc2ccc(F)cc2)c2ccncc12 | inactive
54 | O=C(Nc1cc(C(F)(F)F)ccc1N1CCOCC1)c1ccccc1 | inactive
55 | COc1ccc(Br)cc1S(=O)(=O)NCc1ccccc1 | inactive
56 | O=C(O)CCCC(=O)Nc1ccc(Br)cc1C(=O)O | inactive
57 | CC(C)[C@H]1COCCS(=O)(=O)N1Cc1ccccc1F | inactive
58 | C[C@H](CO)N1C[C@H](C)[C@H](CN(C)S(=O)(=O)c2ccccc2C#N)OCc2cnnn2CCCC1=O | inactive
59 | CC1CC1C(=O)N(C)CC(=O)Nc1cccc(F)c1 (stereo unspecified) | inactive
60 | CCCN(C)C[C@@H]1Oc2cc(C#CC3CCCC3)ccc2S(=O)(=O)N([C@H](C)CO)C[C@@H]1C | inactive
61 | CCOCCCNC(=O)c1ccccc1SC | inactive
62 | Fc1cccc(CN2C[C@@H]3N[C@H](C2)[C@@H]3c2ccc(-c3cccc(F)c3)cc2)c1 | inactive
63 | Fc1cccc(-c2ccc([C@@H]3[C@@H]4CN(Cc5nccs5)C[C@H]3N4)cc2)c1 | inactive
64 | c1csc(CNc2ncnc3ccc(-c4ccoc4)cc23)c1 | inactive
65 | CCS(=O)(=O)c1ccc2oc(Nc3ccccc3Br)nc2c1 | inactive
66 | CCN1C(=O)CCCc2ccccc21 | inactive
67 | O=C(NCC[C@@H]1CC[C@H](NS(=O)(=O)Cc2ccccc2)[C@H](CO)O1)C1CCC1 | inactive
68 | Nc1nc(Nc2ccccc2)nc2ccccc12 | inactive
69 | CC(=O)c1ccc(Nc2cc(C)nc3ccc(C)cc23)cc1 | inactive

Row | SMILES | outcome
70 | CN(C)CC(=O)N1CCCCN2[C@@H](CO)[C@H](c3ccc(/C=C/c4ccccc4)cc3)[C@@H]2C1 | inactive
71 | Cc1ccc(NC(=O)COC(=O)COc2ccc(Cl)cc2)c([N+](=O)[O-])c1 | inactive
72 | COC(=O)c1ccc(C(=O)OC)c(NC(=O)COC(=O)CCOc2ccc(C)cc2)c1 | inactive
73 | Cc1cc(C)cc(OC(=O)CS(=O)c2ccc(C(F)(F)F)cc2[N+](=O)[O-])c1 (stereo unspecified) | inactive
74 | C[C@@H]1CCCCO[C@@H](CN(C)S(C)(=O)=O)[C@H](C)CN([C@@H](C)CO)C(=O)c2cc(NC(=O)c3ccccc3)ccc2O1 | inactive
75 | COc1nc(OCCNS(=O)(=O)c2ccc(C)cc2)nc(N(C)C)n1 | inactive
76 | O=C(Nc1nc(-c2ccc3ccccc3c2)cs1)c1ccc(N2C(=O)CCC2=O)cc1 | inactive
77 | Cc1ccc(CC(=O)Nc2nccs2)cc1 | inactive
78 | C[C@H]1CN([C@@H](C)CO)C(=O)c2cc(NC(=O)Nc3cccc4ccccc34)ccc2O[C@H]1CN(C)S(=O)(=O)c1ccc(Cl)cc1 | inactive
79 | N#C[C@H]1[C@H](c2ccc(C#CC3CCCC3)cc2)[C@H](CO)N1C(=O)Cc1ccccn1 | inactive
80 | N#C[C@@H]1[C@@H](c2ccc(-c3ccccc3)cc2)[C@@H](CO)N1C(=O)Cc1ccncc1 | inactive
81 | C[C@H](CO)N1C[C@H](C)[C@H](CN(C)C(=O)NC2CCCCC2)Oc2cc(C#Cc3cccc(F)c3)ccc2S1(=O)=O | inactive
82 | CS(=O)(=O)c1sc2nc(-c3cccs3)cc(-c3ccccc3)c2c1N | inactive
83 | COc1ccc(C(=O)Nc2cccc(S(C)(=O)=O)c2)cc1OC | inactive
84 | COc1ccc(NC(=O)c2ccc3c(c2)OCO3)cc1Cl | inactive
85 | C[C@@H]1CN([C@@H](C)CO)C(=O)c2cc(C#CCN(C)C)cnc2O[C@H]1CN(C)Cc1ccc(F)cc1 | inactive
86 | Fc1cccc(CN2C[C@@H]3N[C@H](C2)C3c2ccc(/C=C/c3ccccc3)cc2)c1 (stereo partly specified) | inactive
87 | CCOC(=O)c1oc2nc3c(cc2c1N)COC(C)(C)C3 | inactive
88 | C[C@H]1CN([C@@H](C)CO)C(=O)c2cc(C#CC(C)(C)O)cnc2O[C@@H]1CN(C)C(=O)C1CCC1 | inactive
89 | O=C(Nc1ccc(F)cc1)C1CCCN1S(=O)(=O)c1cccc2nsnc12 (stereo unspecified) | inactive
90 | CC1CCCCN1C(=O)CN(C)S(=O)(=O)c1cccc2nsnc12 (stereo unspecified) | inactive
91 | O=c1c2c3c(sc2n2cnnc2n1Cc1ccccc1)CN(Cc1ccccc1)CC3 | inactive
